Laboratory results reported in PubChem BioAssay AID1159580 (chemical genetic matrix, 2015).
Values joined by “and” are separate entries in the source; they are usually repeats but may differ in a detail not shown here. Equal entries are not always repeated. Hit rate of the full screen: of about 5,500 compounds, about 2,000 (36%) were called active. Roughly 18% stayed inconclusive and do not appear here. Rule as the data show it: active = normalized growth mostly below about 0.91 (no sharp cut-off); inconclusive = no clear call, values can overlap the other calls; inactive = mostly above about 0.92. This is one part of the list.

Test: chemical genetic growth profiling, strain panel (AID 1159580);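 also: tested at 20 µM; growth read once vehicle control cultures reached saturation at 30 °C; 1 = growth at the plate median or of vehicle wells; lower values mean less growth of the strain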
Details: growth OD

Measured: normalized growth

O=C1c2ccccc2C(=O)C1c1ccccc1
active: S. cerevisiae deletion strains, locus YLR058C, strain SHM2 (second series), active compounds read low 0.932 | S. cerevisiae deletion strains, locus YPL241C, strain CIN2, active compounds read low 1.21 [resistant]
inactive: S. cerevisiae deletion strains, locus YKL085W, strain MDH1 (second series), active compounds read low 0.994 | S. cerevisiae deletion strains, locus YKL085W, strain MDH1, active compounds read low 0.994 | S. cerevisiae deletion strains, locus YKL160W, strain elf1, active compounds read low 1 | S. cerevisiae deletion strains, locus YKL190W, strain CNB1, active compounds read low 1 | S. cerevisiae deletion strains, locus YKR001C, strain vps1, active compounds read low 1.01 | S. cerevisiae deletion strains, locus YKR026C, strain gcn3, active compounds read low 0.976 | S. cerevisiae deletion strains, locus YKR091W, strain srl3, active compounds read low 0.997 | S. cerevisiae deletion strains, locus YLL001W, strain dnm1, active compounds read low 1 | S. cerevisiae deletion strains, locus YLL026W, active compounds read low 0.993 | S. cerevisiae deletion strains, locus YLL041C, strain sdh2, active compounds read low 1 | S. cerevisiae deletion strains, locus YLR027C, strain aat2, active compounds read low 0.998 | S. cerevisiae deletion strains, locus YLR039C, strain RIC1, active compounds read low 0.983 and 0.913 | S. cerevisiae deletion strains, locus YLR058C, strain SHM2, active compounds read low 1.01 | S. cerevisiae deletion strains, locus YLR085C, strain ARP6, active compounds read low 0.972 | S. cerevisiae deletion strains, locus YLR102C, strain apc9, active compounds read low 1.01 | S. cerevisiae deletion strains, locus YLR113W, strain HOG1, active compounds read low 0.934 | S. cerevisiae deletion strains, locus YLR221C, strain rsa3, active compounds read low 1 | S. cerevisiae deletion strains, locus YLR258W, strain gsy2, active compounds read low 1.02 | S. cerevisiae deletion strains, locus YLR262C, strain YPT6 (second series), active compounds read low 1 | S. cerevisiae deletion strains, locus YLR262C, strain YPT6, active compounds read low 0.967 and 0.909 | S. cerevisiae deletion strains, locus YLR268W, strain sec22, active compounds read low 1.03 | S. cerevisiae deletion strains, locus YLR320W, strain mms22, active compounds read low 1.01 | S. cerevisiae deletion strains, locus YLR330W, strain CHS5, active compounds read low 0.999 | S. cerevisiae deletion strains, locus YLR342W, strain FKS1 (second series), active compounds read low 1.01 | S. cerevisiae deletion strains, locus YLR342W, strain FKS1, active compounds read low 0.998 | S. cerevisiae deletion strains, locus YLR357W, strain rsc2, active compounds read low 1.03 | S. cerevisiae deletion strains, locus YLR370C, strain arc18, active compounds read low 1 | S. cerevisiae deletion strains, locus YLR371W, strain rom2, active compounds read low 1.01 | S. cerevisiae deletion strains, locus YLR384C, strain iki3, active compounds read low 1 | S. cerevisiae deletion strains, locus YLR418C, strain cdc73, active compounds read low 0.98 | S. cerevisiae deletion strains, locus YML016C, strain PPZ1, active compounds read low 1 | S. cerevisiae deletion strains, locus YML032C, strain rad52, active compounds read low 1.01 | S. cerevisiae deletion strains, locus YML094W, strain GIM5, active compounds read low 0.945 | S. cerevisiae deletion strains, locus YML120C, strain ndi1, active compounds read low 1.01 | S. cerevisiae deletion strains, locus YML124C, strain tub3, active compounds read low 1.01 | S. cerevisiae deletion strains, locus YMR058W, strain fet3, active compounds read low 0.999 | S. cerevisiae deletion strains, locus YMR078C, strain ctf18, active compounds read low 1.01 | S. cerevisiae deletion strains, locus YMR125W, strain sto1, active compounds read low 0.995 | S. cerevisiae deletion strains, locus YMR129W, active compounds read low 0.992 | S. cerevisiae deletion strains, locus YMR205C, strain PFK2, active compounds read low 1.01 | S. cerevisiae deletion strains, locus YMR219W, strain ESC1, active compounds read low 0.954 | S. cerevisiae deletion strains, locus YMR223W, strain ubp8, active compounds read low 1 | S. cerevisiae deletion strains, locus YMR231W, strain pep5, active compounds read low 1 | S. cerevisiae deletion strains, locus YMR263W, strain SAP30, active compounds read low 1.01 | S. cerevisiae deletion strains, locus YMR307W, strain GAS1, active compounds read low 1.01 | S. cerevisiae deletion strains, locus YNL067W, strain RPL9B, active compounds read low 0.999 | S. cerevisiae deletion strains, locus YNL071W, strain lat1, active compounds read low 1 | S. cerevisiae deletion strains, locus YNL128W, strain TEP1, active compounds read low 1.02 | S. cerevisiae deletion strains, locus YNL153C, strain GIM3, active compounds read low 0.996 and 0.979 | S. cerevisiae deletion strains, locus YNL183C, strain NPR1, active compounds read low 0.939 | S. cerevisiae deletion strains, locus YNL209W, strain ssb2, active compounds read low 1.01 | S. cerevisiae deletion strains, locus YNL233W, strain BNI4, active compounds read low 1 | S. cerevisiae deletion strains, locus YNL248C, strain rpa49, active compounds read low 1 | S. cerevisiae deletion strains, locus YNL250W, strain rad50, active compounds read low 0.989 | S. cerevisiae deletion strains, locus YNL271C, strain bni1, active compounds read low 1 | S. cerevisiae deletion strains, locus YNL298W, strain CLA4 (second series), active compounds read low 0.968 | S. cerevisiae deletion strains, locus YNL298W, strain CLA4, active compounds read low 0.994 | S. cerevisiae deletion strains, locus YNL307C, strain MCK1, active compounds read low 1 | S. cerevisiae deletion strains, locus YNL322C, strain KRE1 (second series), active compounds read low 1 | S. cerevisiae deletion strains, locus YNL322C, strain KRE1, active compounds read low 1 and 0.969 | S. cerevisiae deletion strains, locus YNR030W, strain Alg12, active compounds read low 0.969 | S. cerevisiae deletion strains, locus YNR049C, strain mso1, active compounds read low 0.998 | S. cerevisiae deletion strains, locus YNR052C, strain pop2, active compounds read low 1.01 | S. cerevisiae deletion strains, locus YOL006C, strain TOP1, active compounds read low 0.964 | S. cerevisiae deletion strains, locus YOL012C, strain htz1 0.826 | S. cerevisiae deletion strains, locus YOL147C, strain pex11, active compounds read low 1.01 | S. cerevisiae deletion strains, locus YOR001W, strain rrp6, active compounds read low 1.01 | S. cerevisiae deletion strains, locus YOR061W, strain CKA2, active compounds read low 1 | S. cerevisiae deletion strains, locus YOR069W, strain VPS5, active compounds read low 1 | S. cerevisiae deletion strains, locus YOR070C, strain gyp1, active compounds read low 0.996 | S. cerevisiae deletion strains, locus YOR080W, strain dia2, active compounds read low 1 | S. cerevisiae deletion strains, locus YOR083W, strain WHI5, active compounds read low 0.999 | S. cerevisiae deletion strains, locus YOR106W, strain vam3, active compounds read low 1.01 | S. cerevisiae deletion strains, locus YOR136W, strain idh2, active compounds read low 1.01 | S. cerevisiae deletion strains, locus YOR144C, strain elg1, active compounds read low 1 | S. cerevisiae deletion strains, locus YOR184W, strain ser1, active compounds read low 1.02 | S. cerevisiae deletion strains, locus YOR231W, strain MKK1, active compounds read low 0.992 | S. cerevisiae deletion strains, locus YOR265W, strain rbl2, active compounds read low 0.995 | S. cerevisiae deletion strains, locus YOR270C, strain vph1, active compounds read low 1.01 | S. cerevisiae deletion strains, locus YOR290C, strain snf2, active compounds read low 0.997 | S. cerevisiae deletion strains, locus YOR316C, strain cot1, active compounds read low 1.01 | S. cerevisiae deletion strains, locus YPL051W, strain arl3, active compounds read low 1 | S. cerevisiae deletion strains, locus YPL055C, strain LGE1, active compounds read low 1 and 0.972 | S. cerevisiae deletion strains, locus YPL078C, strain atp4, active compounds read low 1 | S. cerevisiae deletion strains, locus YPL106C, strain sse1, active compounds read low 1.01 | S. cerevisiae deletion strains, locus YPL240C, strain hsp82, active compounds read low 1 | S. cerevisiae deletion strains, locus YPL256C, strain CLN2, active compounds read low 0.917 | S. cerevisiae deletion strains, locus YPR119W, strain clb2, active compounds read low 1.01 | S. cerevisiae deletion strains, locus YPR135W, strain CTF4, active compounds read low 0.934 | S. cerevisiae deletion strains, locus YPR141C, strain kar3, active compounds read low 0.987 | S. cerevisiae deletion strains, locus YPR163C, strain tif3, active compounds read low 1.01 | S. cerevisiae deletion strains, locus YPR167C, strain met16, active compounds read low 1.01 | S. cerevisiae deletion strains, strain wtn01, active compounds read low 1.01 | S. cerevisiae strains, strain wild type, active compounds read low 0.999 and 0.961
